# According to the supplement of paper PMC10646978:
# ± gives the standard deviation.
# Key:
# Conditions in all cases: modulator concentration 10 µM
# [1] = test system: RAW-Dual (murine macrophage reporter line); assay: NF-kB reporter (SEAP) activity fold change vs agonist alone; higher = enhanced NF-kB activity
# Outline: (§1)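 Compound reached 10 μM final in each well by pin transfer, onto RAW-Dual murine macrophage reporter cells seeded at 50 000 per well in 384-well plates. After 1 hour at 37 °C, the cells were stimulated overnight with a PRR agonist. SEAP in the supernatant was read with QUANTI-Blue at 620 nm absorbance for NF-κB, and Lucia luciferase was read with QUANTI-Luc luminescence for IRF. Each signal was turned into fold change against the mean agonist-only control on the same plate, and two replicate plates were averaged with propagated errors.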
# [2] = test system: RAW-Dual (murine macrophage reporter line); assay: IRF reporter (Lucia luciferase) activity fold change vs agonist alone; higher = enhanced IRF activity
# Outline: as §1
# [3] = test system: RAW-Dual (murine macrophage reporter line); assay: viability score (confluency relative to resting cells, overnight) (fraction); higher = more viable, active = viable (0.7 or more)
# Outline: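 Overnight exposure to 10 μM final compound was carried out on RAW-Dual macrophages in 384-well plates. IncuCyte software generated two confluency masks over all wells imaged with IncuCyte. The viability score gives confluency in relation to resting cells. A compound met the cutoff if each mask exceeded 70% of resting cells.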
# [4] = agonist: CpG ODN 1826 0.5 ug/mL
SMILES,"NF-kB reporter [1, 4]",NF-kB reporter ([1]; agonist: LPS 0.1 ug/mL),NF-kB reporter ([1]; agonist: MPLA […]),IRF reporter ([2]; agonist: 3'3'-cGAMP 10 ug/mL),IRF reporter ([2]; agonist: LPS 0.1 ug/mL),IRF reporter ([2]; agonist: MPLA […]),viability score [3]
CN(C)C(=O)c1cc2cnc(Nc3ccc(N4CCNCC4)cn3)nc2n1C1CCCC1,0.832 ± 0.036,0.887 ± 0.11,0.941 ± 0.071,0.987 ± 0.046,1.35 ± 0.29,1.53 ± 0.49,0.711 (active)
CCOC(=O)C1=C(C)NC(=S)NC1c1ccccc1OCc1ccccc1 (stereo not drawn),0.862 ± 0.069,1.05 ± 0.063,0.965 ± 0.058,0.679 ± 0.09,1.25 ± 0.22,1.03 ± 0.087,1.01 (active)
CC(C)CN(C[C@@H](O)[C@H](Cc1ccccc1)NC(=O)O[C@H]1CCOC1)S(=O)(=O)c1ccc(N)cc1,1.51 ± 0.36,1.4 ± 0.43,1.63 ± 0.097,0.918 ± 0.028,1.29 ± 0.33,1.22 ± 0.14,0.998 (active)
CC(c1ccccc1)c1nnc(NC(=O)c2ccco2)s1 (stereo not drawn),0.853 ± 0.29,1.12 ± 0.12,1.04 ± 0.1,0.906 ± 0.027,1.13 ± 0.23,1.3 ± 0.32,0.968 (active)
CN1CCN(C(CNC(=O)c2ccccc2Br)c2ccc(F)cc2)CC1 (stereo not drawn),0.878 ± 0.047,0.967 ± 0.12,0.944 ± 0.13,1.03 ± 0.053,1.06 ± 0.093,0.936 ± 0.34,1.01 (active)
CSc1cc(C=NO)c(SC)s1,0.874 ± 0.08,0.799 ± 0.1,0.886 ± 0.085,0.713 ± 0.043,0.975 ± 0.15,1.01 ± 0.27,0.285 (inactive)
N#CC(=Cc1c(F)cccc1Cl)C(=O)Nc1ccc(Cl)cc1,1.08 ± 0.22,0.977 ± 0.077,0.952 ± 0.079,0.746 ± 0.17,1.3 ± 0.22,1.25 ± 0.13,1.01 (active)
O=C(COC(=O)c1ccc(Cl)c([N+](=O)[O-])c1)c1ccc(Cl)cc1,0.942 ± 0.072,0.978 ± 0.081,0.99 ± 0.093,0.929 ± 0.035,1.22 ± 0.18,1.36 ± 0.29,1.01 (active)
Nc1ncn([C@H]2C[C@H](O)[C@@H](CO)O2)c(=O)n1,1.3 ± 0.11,0.995 ± 0.054,1.15 ± 0.061,1.84 ± 0.32,1.09 ± 0.048,1.39 ± 0.27,0.963 (active)
O=C(CCCC(=O)Nc1ccc(Cl)c(Cl)c1)Nc1ccc(Cl)c(Cl)c1,0.964 ± 0.076,1.02 ± 0.062,0.914 ± 0.068,0.963 ± 0.029,1.41 ± 0.13,1.13 ± 0.14,1.01 (active)
Cc1cnc(C(=O)O)c[n+]1[O-],1.09 ± 0.085,0.988 ± 0.074,1.03 ± 0.026,0.962 ± 0.069,0.966 ± 0.048,0.926 ± 0.11,1 (active)
COc1ccc(OC)c(Nc2nc(-c3c(C)nc4sccn34)cs2)c1,0.853 ± 0.073,0.961 ± 0.1,1.21 ± 0.13,0.925 ± 0.046,1.43 ± 0.094,1.75 ± 0.15,1.01 (active)
C=CC(=O)N1CCC(Oc2cc3c(Nc4ccc(Cl)c(Cl)c4F)ncnc3cc2OC)CC1,0.879 ± 0.037,0.909 ± 0.095,1.05 ± 0.061,1.08 ± 0.064,1.36 ± 0.3,1.49 ± 0.48,0.97 (active)
COCCCOc1ccnc(CS(=O)c2nc3ccccc3[nH]2)c1C (stereo not drawn),1.24 ± 0.3,1.07 ± 0.098,1.11 ± 0.11,0.839 ± 0.029,1.22 ± 0.13,1.28 ± 0.23,0.98 (active)
